# Experimental data: publication PMC4336329 (PLoS ONE, 2015)
# Screen size: about 310,000 compounds; about 14,000 (4.5%) showed an effect of 50% or more. Effects have a minus sign here. Only a selection was taken, and strong results are over-represented in it overall.
# Biological target: human ether-à-go-go-related gene (hERG) potassium channel (human, UniProt Q12809)
# Test: primary screen, population patch clamp on CHO cells stably expressing hERG; higher = less effect of the substance
# 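Further: peak tail current of the secondary pulse compared with the same well before compound.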
# human ether-à-go-go-related gene (hERG) potassium channel, sequence (Q12809 whole entry, looked up): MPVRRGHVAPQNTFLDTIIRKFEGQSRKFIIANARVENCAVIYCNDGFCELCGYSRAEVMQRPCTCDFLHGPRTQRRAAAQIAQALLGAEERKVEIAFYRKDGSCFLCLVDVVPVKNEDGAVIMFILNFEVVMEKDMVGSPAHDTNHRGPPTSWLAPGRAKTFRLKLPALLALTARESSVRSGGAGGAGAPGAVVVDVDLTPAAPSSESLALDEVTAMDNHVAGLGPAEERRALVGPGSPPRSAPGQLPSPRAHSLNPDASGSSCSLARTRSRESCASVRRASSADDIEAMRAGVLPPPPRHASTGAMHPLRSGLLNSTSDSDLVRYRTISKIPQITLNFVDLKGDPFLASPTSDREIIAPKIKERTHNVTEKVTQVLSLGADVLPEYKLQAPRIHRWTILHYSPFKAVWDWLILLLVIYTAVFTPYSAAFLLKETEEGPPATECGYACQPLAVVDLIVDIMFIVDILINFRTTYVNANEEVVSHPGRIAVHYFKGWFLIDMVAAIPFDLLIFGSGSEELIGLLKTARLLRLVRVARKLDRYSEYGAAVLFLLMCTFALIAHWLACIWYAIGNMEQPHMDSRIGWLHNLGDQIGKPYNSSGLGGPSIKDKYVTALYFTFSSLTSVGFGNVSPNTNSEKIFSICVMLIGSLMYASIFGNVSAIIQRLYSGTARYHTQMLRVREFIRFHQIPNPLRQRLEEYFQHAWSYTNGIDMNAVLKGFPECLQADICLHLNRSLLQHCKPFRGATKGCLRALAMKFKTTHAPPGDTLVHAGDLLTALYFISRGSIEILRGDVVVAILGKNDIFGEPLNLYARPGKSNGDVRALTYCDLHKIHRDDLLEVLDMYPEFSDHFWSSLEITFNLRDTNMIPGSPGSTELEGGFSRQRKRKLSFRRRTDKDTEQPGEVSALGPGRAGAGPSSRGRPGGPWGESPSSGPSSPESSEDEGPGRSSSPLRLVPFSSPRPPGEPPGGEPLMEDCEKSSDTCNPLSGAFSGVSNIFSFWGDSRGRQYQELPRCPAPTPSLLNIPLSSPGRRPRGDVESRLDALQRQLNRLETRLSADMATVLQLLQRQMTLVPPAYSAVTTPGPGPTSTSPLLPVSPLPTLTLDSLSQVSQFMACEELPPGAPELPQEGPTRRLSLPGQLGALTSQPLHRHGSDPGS
row,Structure (SMILES),"hERG current change (%, negative = inhibition) at 10uM [%]"
1,N#Cc1ccc(OCC(=O)NCC2(N3CCCCC3)CCCCC2)cc1,-78.2
2,O=C(NCCN1CCOCC1)c1ccc(Cl)c(Cl)c1,-2.39
3,O=C(N/C(=C\c1ccc([N+](=O)[O-])cc1)C(=O)N1CCOCC1)c1ccco1,-69.2
4,COc1cccc(-c2nnc3n2N=C(c2cccc(Br)c2)CS3)c1,6.32
5,N#Cc1ccccc1Sc1ccccc1C(=O)Nc1ccc2ccccc2c1,15.8
6,COc1ccc(C2C(C(=O)OCC(=O)Nc3ccc(C)cc3)CCC(=O)N2c2ccc(OC)cc2)cc1 (stereo not drawn),-62.4
7,C/C(=N/NC(=O)CNC(=O)c1ccco1)c1ccco1,2.11
8,CCOC(=O)CSc1ccc2nnc(-c3ccncc3)n2n1,-31.4
9,CC(C)Cn1c(N)c(C(=O)COC(=O)Cc2cccs2)c(=O)n(C)c1=O,-51.7
10,COC(=O)c1[nH]c2ccc(Br)cc2c1NC(=O)CN1CCN(C2CCCCC2)CC1,-78.7
11,CN1CCN(CCCNC(=O)c2nnc(Cc3c(F)cccc3Cl)o2)CC1,-3.44
12,CCn1nc(C(=O)Nc2cccc(S(=O)(=O)N3CCCC3)c2)c2ccccc2c1=O,-22.3
13,O=C(Nn1c(-c2ccccc2)nc2ccccc2c1=O)c1ccco1,3.87
14,CC(C)NC(=S)NNC(=O)C12CC3CC(CC(C3)C1)C2,-8.78
15,CCOCCn1cnc2sc(C(=O)NCC(=O)OCC)c(C)c2c1=O,-3.75
16,C#Cc1ccc([C@@H]2C=C(C(=O)NCc3ccccc3)O[C@H](OCc3ccc(CO)cc3)C2)cc1,6.15
17,COc1cc2c(cc1OC)C(C)N(C(=O)CCN1C(=O)C3C4C=CC(C4)C3C1=O)CC2 (stereo not drawn),16
18,CCOCCn1c(SCc2ccc(C)cc2)nc2c1c(=O)[nH]c(=O)n2C,14.5
19,CN(Cc1ccccc1)C(=O)CCC1CCN(C(=O)c2ccccc2C(F)(F)F)CC1,8.38
20,CCOC(=O)C1CCN(C(=O)CNC(=O)c2nn(-c3ccc(OC)c(Cl)c3)c(=O)c3ccccc23)CC1,-55
21,O=[N+]([O-])c1ccc(NCCNCCOc2nonc2-c2ccccc2)c([N+](=O)[O-])c1,-68.6
22,CCCCCC#CCN1CCN(C23CC4CC(CC(C4)C2)C3)CC1,-58.6

row,Structure (SMILES),"hERG current change (%, negative = inhibition) at 10uM [%]"
1,COc1cccc2sc(=NC(=O)CCS(=O)(=O)c3ccc(C)cc3)n(C)c12,8.32
2,CC(C)NC(=O)c1cc(-c2cccs2)on1,-4.89
3,Cc1cccc2cc(C#N)c(N3CCN(C)CC3)nc12,-46
4,O=C1CCCc2c1cc(C(=O)Nc1ccc(Cl)cn1)c(=O)n2-c1ccccc1,-60.1
5,Cc1ccc(-c2nc(Nc3cccc(O)c3)c3ccccc3n2)cc1,11.9
6,O=C(c1ccccc1)N1CCC(CC2CC(c3cccc(Br)c3)=NO2)(C(=O)NCC2CCCCC2)CC1 (stereo not drawn),-1.49
7,CCC1Sc2ccc(S(=O)(=O)CCC(=O)Nc3cc(C)ccn3)cc2NC1=O (stereo not drawn),11.9
8,CCOC(=O)COn1c2c(c3c4no[n+]([O-])c4ccc31)CCCC2,3.89
9,COc1ccc(CSc2nncn2N)cc1Br,4.98
10,CCCCn1nc(C(=O)Nc2cccc(C(=O)NC3CC3)c2)c2ccccc2c1=O,-82.6
11,O=C(NC1CCCC1)C(c1ccncc1)N(C(=O)c1ccco1)c1ccccc1 (stereo not drawn),-5.61
12,O=C(NC(=S)N1CCCCC1c1cccnc1)c1ccccc1 (stereo not drawn),4.5
13,O=C(CN1CCN(S(=O)(=O)N2CCCCCC2)CC1)Nc1ccc(F)cc1,-74.9
14,CCOC(=O)N1CCC(N2CCCC(CO)(Cc3cccc(Cl)c3)C2)CC1 (stereo not drawn),-49
15,O=C(NCCN1CCN(Cc2ccccc2Cl)CC1)Nc1ccccc1,-47.5
16,CSCCCNC(=O)c1ccc(OC2CCN(C(=O)c3cccnc3)CC2)cc1,-11.4
17,CCn1nc(C)cc1C(=O)N1CCCC(N(C)CCc2ccc(OC)c(OC)c2)C1 (stereo not drawn),-16.2
18,CC(C)NC(=O)C1CCCN(c2nnc(-n3cccc3)s2)C1 (stereo not drawn),-16.4
19,COCCn1c(N)c(N(Cc2ccccc2)C(=O)c2ccc(-c3ccc(Cl)cc3)o2)c(=O)[nH]c1=O,-45.5
20,CC1CCN(CCCOc2ccc(Br)cc2Cl)CC1,-72.8
21,CC(=O)NCCc1ccc(S(=O)(=O)Nc2ccc3c(c2)OCCO3)cc1,12.3
22,CCOc1ccccc1N1CCN(C(=O)CC(C)(C)C)CC1,0.665

row,Structure (SMILES),"hERG current change (%, negative = inhibition) at 10uM [%]"
1,COCCNC(=S)NC1CC2CCCC(C1)N2Cc1cccs1 (stereo not drawn),-26.7
2,COc1ccccc1C(=O)Nc1ccnn1C1CCN(Cc2csc(C(C)=O)c2)CC1,-72.9
3,Cc1nnc(NC(=O)c2ccc(S(=O)(=O)N3CC(C)OC(C)C3)cc2)o1 (stereo not drawn),12.6
4,CCN1Cc2c(/C=C/c3ccccc3)nc3ccc(OC)cc3c2N(c2cccc(Cl)c2)C1,-12.5
5,COc1ccc([C@H]2/C=C\CN(C(=O)CC(C)(C)C)[C@@H](C)C(=O)N2Cc2ccc(F)cc2)cc1,-17.4
6,Cc1nc(N2CCN(Cc3ccccc3)CC2)nc2c1C(=O)CC(C)C2 (stereo not drawn),-5.32
7,Cc1ccc(-c2csc(NC(=O)C3=NN(c4ccccc4)C(=O)CC3)n2)cc1,3.35
8,Cc1cc(C)c(C(=O)CSc2n[nH]c(=O)n2C2CC2)cc1C,-9.54
9,CC(=O)Nc1ccc(Nc2nnc(-c3ccc(C)c(S(=O)(=O)NCC4CCCO4)c3)c3ccccc23)cc1 (stereo not drawn),-5.1
10,Cc1ccc2c(c1)nnn2C1CCN(CC(=O)Nc2ccc(F)cc2)CC1,-65.4
11,CC(=O)c1ccc(OCC(O)CN2CCN(CC(O)COc3ccc(C(C)=O)cc3)CC2)cc1 (stereo not drawn),-39.4
12,CCN(CC)C(=O)c1cccc(-c2ccc(OC)cc2)c1,-17
13,CC(O)CNCCCOc1ccccc1OCc1ccccc1.O=C(O)C(=O)O (stereo not drawn),-36.7
14,CC(C)(C)c1ccccc1OCC(O)CN1CCN(c2ccccn2)CC1.Cl (stereo not drawn),-48.8
15,O=C(CN1CCCCCC1)Nc1c(Cl)cc(Cl)cc1Cl,-5.28
16,COc1cc2c(cc1OC)CN(CCC(=O)c1ccc(Br)cc1)CC2,-66.9
17,CCOC(=O)c1[nH]c2c(c1C)C(=O)CC(c1ccc(OC)c(OC)c1)C2 (stereo not drawn),-9.84
18,Cn1cncc1C#Cc1c(C=O)n(C)c2ccccc12,19.8
19,COc1ccc(O)c(CN2CCC(n3nccc3NC(=O)C3CCCC3)CC2)c1,-50.8
20,O=C(Nc1cc(S(=O)(=O)N2CCOCC2)ccc1OCC(F)(F)F)C1=COCCO1,-42.8
21,COC(=O)CN1C(=S)N(C)C(=O)/C1=C/c1cccs1,5.21
22,O=C(O)C(=O)O.O=C(c1cccs1)N1CCN(Cc2cccc([N+](=O)[O-])c2)CC1,-33.1

row,Structure (SMILES),"hERG current change (%, negative = inhibition) at 10uM [%]"
1,COc1cc(NC(C)=O)c2ncccc2c1[N+](=O)[O-],-5.4
2,CCOc1ccc(N2CC(C(=O)NCc3ccccc3)CC2=O)cc1 (stereo not drawn),-12.3
3,COc1ccc(OC)c(S(=O)(=O)N2CCC(c3nc4ccccc4[nH]3)CC2)c1,-55.7
4,CSc1ncccc1C(=O)N1CCCC(N2CCN(c3ccccc3F)CC2)C1 (stereo not drawn),-12.4
5,CN(Cc1cnn(C)c1)C(=O)C1CCC(=O)N(Cc2cccc(F)c2)C1 (stereo not drawn),-49.8
6,CCn1c(COc2ccccc2C)nc2ccccc21,4.07
7,CC1(C)Cc2cccc(OCC(=O)N3CCN(c4cccc(Cl)c4)CC3)c2O1,-4.1
8,CC(=O)N1CCOc2ccc(S(=O)(=O)N3CCCCC3)cc21,11.6
9,CCOC(=O)c1sc(N(Cc2ccccc2)C(=O)CN2C(=O)CN(C)C2=O)nc1C,-59
10,CC(=O)N1CCC(C(=O)NC2CCCc3c2cnn3-c2cc(F)cc(F)c2)CC1 (stereo not drawn),-4.52
11,COc1ccc(-n2nc(C(=O)NCC(=O)NCc3ccccc3OC)c3ccccc3c2=O)c(OC)c1,7.07
12,COC(=O)c1c(NC(=O)CC2SCC(C(=O)OC)NC2=O)sc2c1CCCC2 (stereo not drawn),-5
13,Cc1cc(C)cc(C(=O)NCCCc2ccccc2)c1,-4.26
14,Cc1csc(NC(=O)c2sc3nc(-c4cccs4)ccc3c2N)n1,5.65
15,CCCc1c(C(=O)Nc2ccc(F)cc2)cnn1-c1ccccc1,12.5
16,C/C(=N\NC(=O)c1ccc(C)cc1C)c1ccc(-n2ccnc2)cc1,-16.6
17,COc1ccc(C(=O)c2coc3ccc(OC(C)=O)cc23)cc1,24.9
18,O=S1(=O)CCN(Cc2ccccc2Cl)CC1,-11.1
19,Cc1cc(=O)c(C(=O)O)nn1-c1ccccc1,5.86
20,CCN1/C(=C2\C(=O)N(C)C(=S)N2C)C=Cc2cc(C)ccc21,-33.4
21,CC(C)c1nnc(NC(=O)c2ccc(S(=O)(=O)N3CCOCC3)cc2)s1,6.52
